# Measured values taken from PubChem BioAssay (NCATS).
# Records with an inconclusive call do not appear. Where a call stands in place of a potency, no number is given. Unmarked numbers belong to inactive results. Active and inactive are the calls of the source. Unless noted, the call rests on the fitted dose curve; in most records, active means well fitted curve in the direction sought with a large enough effect; inconclusive means small, poorly fitted or top-dose-only effect, or another doubt; inactive means no such curve, though single readings can be large; an effect the other way counts as inactive or inconclusive.
# Experiments:
# [1] = biological target: Aldehyde dehydrogenase, mitochondrial (Homo sapiens) (UniProt P05091); assay: qHTS for Inhibitors of the Aldehyde Dehydrogenase Family (ALDH2) Confirmatory screens (AID 2061303; active means well fitted inhibition curve with a large enough effect; title and protocol of this record describe different tests; further: nearly all actives have a fitted effect of over 45% in size; further: potency means the concentration at half of the fitted maximal effect)
# [2] = qHTS for Inhibitors of the Aldehyde Dehydrogenase Family (ALDH1A2, ALDH1A3, ALDH2, ALDH3A1) (AID 2061307); further: nearly all actives have a fitted effect of over 50% in size; on potency: test system not described further here; potency means the concentration at half of the fitted maximal effect
# [3] = biological target: Aldehyde dehydrogenase, mitochondrial (Homo sapiens) (UniProt P05091); assay: qHTS for Inhibitors of the Aldehyde Dehydrogenase Family (ALDH2) Primary screen (AID 2061308); further: nearly all actives have a fitted effect of over 55% in size; further: potency means the concentration at half of the fitted maximal effect
# [4] = biological target: Retinaldehyde dehydrogenase 3 (Homo sapiens) (UniProt P47895); assay: qHTS for Inhibitors of the Aldehyde Dehydrogenase Family (ALDH1A3) Confirmatory screens (AID 2061311); further: potency means the concentration at half of the fitted maximal effect; nearly all actives have a fitted effect of over 60% in size
# [5] = biological target: Aldehyde dehydrogenase 1A1 (Homo sapiens) (UniProt P00352); assay: qHTS for Inhibitors of the Aldehyde Dehydrogenase Family (ALDH1A1) Confirmatory screens (AID 2061316); further: nearly all actives have a fitted effect of over 65% in size; further: potency means the concentration at half of the fitted maximal effect
# [6] = BET inhibitor-based combinations targeting novel dependencies in MECOM-rearranged (r) AML: SET-2 cell line (AID 2202231); settings: SET-2 AML cells viability, CellTiter-Glo luminescence, 48 h; viability: stronger effect = lower value, series mostly up to about 46 µM; further: nearly all actives have a fitted effect of over 35% in size
# Outline: (§1)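 Each compound was tested at eleven concentrations on cells seeded at 500/well. After two days' incubation, ATP-based luminescence reported viability; responses relative to DMSO and blank wells yielded AUC and cell-line-centred Z-AUC.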
# [7] = BET inhibitor-based combinations targeting novel dependencies in MECOM-rearranged (r) AML: OCI-AML3 cell line (AID 2202232); settings: Potency: OCI-AML3 viability; further: series mostly up to about 46 µM; nearly all actives have a fitted effect of over 35% in size
# Outline: as §1
# [8] = BET inhibitor-based combinations targeting novel dependencies in MECOM-rearranged (r) AML: MV-4-11 cell line (AID 2202233); further: nearly all actives have a fitted effect of over 45% in size
# Outline: (§2)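 First, 500 cells per well were seeded; next, drugs were pinned as 11-point doses; then plates sat 48 hr in the incubator; finally CellTiter-Glo was added and luminescence read, with AUC and Z-AUC computed.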
# [9] = BET inhibitor-based combinations targeting novel dependencies in MECOM-rearranged (r) AML: HNT-34 cell line (AID 2202234); further: nearly all actives have a fitted effect of over 35% in size
# Outline: as §2
# [10] = BET inhibitor-based combinations targeting novel dependencies in MECOM-rearranged (r) AML: UCSD-AML1 cell line (AID 2202235); further: series mostly up to about 46 µM; nearly all actives have a fitted effect of over 40% in size
# Outline: as §2
# [11] = BET inhibitor-based combinations targeting novel dependencies in MECOM-rearranged (r) AML: AML-191 cell line (AID 2202236; further: nearly all actives have a fitted effect of over 35% in size)
# Outline: as §1
# [12] = BET inhibitor-based combinations targeting novel dependencies in MECOM-rearranged (r) AML: AML-194 cell line (AID 2202237; further: nearly all actives have a fitted effect of over 40% in size)
# Outline: as §1
# [13] = biological target: Retinal dehydrogenase 2 (Homo sapiens) (UniProt O94788); assay: qHTS for Inhibitors of the Aldehyde Dehydrogenase Family (ALDH1A2) Confirmation screens (AID 2061314); further: nearly all actives have a fitted effect of over 65% in size; further: potency means the concentration at half of the fitted maximal effect
# [14] = biological target: Retinaldehyde dehydrogenase 3 (Homo sapiens) (UniProt P47895); assay: qHTS for Inhibitors of the Aldehyde Dehydrogenase Family (ALDH1A3) Primary screen (AID 2061315)
compound,measurement,setting,value
CC1=NN(c2ccccc2)C(=O)C1,Potency,[1],12.6 µM (active)
same,Potency,[2],6.31 µM (active)
same,Potency,[3],0.794 µM (active)
same,Potency,[4],8.91 µM (active)
same,Potency,[5],1.42 µM (active)
same,viability,[6],112%
same,Potency,[7],inactive
same,Potency,[8],inactive
same,Potency,[9],inactive
same,Potency,[10],inactive
same,Potency,[11],inactive
same,Potency,[12],inactive
NC1CCN(c2nc(-c3ccc(Br)cc3)cs2)CC1,Potency,[1],inactive
same,Potency,[2],inactive
same,Potency,[3],inactive
same,Potency,[13],inactive
same,Potency,[14],inactive
same,Potency,[5],inactive
COc1ccc(C2Nc3ccccc3C(=O)N2Cc2ccccc2)cc1COc1cccc(C(F)(F)F)c1 (stereo not given),Potency,[1],inactive
same,Potency,[2],inactive
same,Potency,[3],inactive
same,Potency,[13],20.1 µM (active)
same,Potency,[14],inactive
same,Potency,[5],inactive
Cc1cc(=O)oc2c(C=O)c(O)ccc12,Potency,[1],inactive
same,Potency,[2],inactive
same,Potency,[3],inactive
same,Potency,[4],12.7 µM (active)
same,Potency,[5],8.96 µM (active)
Cc1cccc(-n2cnc3cc(C(=O)N4CCC(Br)CC4)ccc32)c1,Potency,[1],inactive
same,Potency,[2],inactive
same,Potency,[3],inactive
same,Potency,[13],inactive
same,Potency,[14],inactive
O=S1(=O)N=C(Oc2ccccc2F)c2ccccc21,Potency,[1],inactive
same,Potency,[2],inactive
same,Potency,[3],inactive
same,Potency,[13],inactive
same,Potency,[14],inactive
Cc1cccc(-n2cnc3cc(C(=O)N4CCCC(C)(C)C4)ccc32)c1,Potency,[1],inactive
same,Potency,[2],inactive
same,Potency,[3],inactive
same,Potency,[13],inactive
same,Potency,[14],inactive
CCN(CC)c1cc2c(cc1S(=O)(=O)Nc1ccc(C)c(C)c1)CCC(=O)N2,Potency,[1],inactive
same,Potency,[2],inactive
same,Potency,[3],inactive
same,Potency,[13],inactive
same,Potency,[14],inactive
Fc1cc(Nc2nc(-c3ccncc3)nc3ccccc23)ccc1N1CCNCC1,Potency,[1],inactive
same,Potency,[2],inactive
same,Potency,[3],inactive
same,Potency,[13],inactive
same,Potency,[14],inactive
CN(Cc1ncc[nH]1)c1ncnc2ccc(-c3ccc4c(c3)OCO4)cc12,Potency,[1],inactive
same,Potency,[2],inactive
same,Potency,[3],inactive
same,Potency,[13],inactive
same,Potency,[14],inactive
same,Potency,[5],inactive
O=C(c1ccccc1)N1CCN(c2nc(-c3ccc(Br)cc3)cs2)CC1,Potency,[1],15.8 µM (active)
same,Potency,[2],15.8 µM (active)
same,Potency,[3],inactive
same,Potency,[13],inactive
same,Potency,[14],inactive
CC(C)(C)OC(=O)N1CCN(c2ccc(NCc3ccnc(-c4ccc(C#N)cc4)n3)cc2)CC1,Potency,[1],0.504 µM (active)
same,Potency,[2],0.357 µM (active)
same,Potency,[3],0.282 µM (active)
same,Potency,[13],inactive
same,Potency,[14],inactive
O=C(Nc1ccc2ccccc2c1)Nc1nnc(-c2cccnc2)s1,Potency,[1],inactive
same,Potency,[2],inactive
same,Potency,[3],inactive
same,Potency,[13],12.7 µM (active)
same,Potency,[14],inactive
